PvdQ inh: blocks Pseudomonas aeruginosa PvdQ acylase activity | purified PvdQ acylase, fluorescence plate reader | inhibition, % at 10 µM | 0.063% of 340,000 active | AID 488965; in the data active = inhibition above about 30%, passing the limit was not always enough
CFTR F508del cor: correctors of CFTR F508del function in bronchial epithelial cells. CFBE cells, YFP halide quenching; stimulated with forskolin plus potentiator P3; % fluorescence drop versus neutral controls. activity (quench increase), % at 7.58 µM. 0.36% of 350,000 active;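 active = mean added fluorescence quench of at least 8% versus neutral control, with both replicates also reaching 8%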;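 note: cells transiently co-express mutant CFTR-F508del with the halide-sensitive YFP; corrector assay measuring rescue of mutant channel to the surface after 24 h compound exposure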
ARNT TACC3 PPI: disruptors of human ARNT/TACC3 interaction; AID 623870; Q9Y6A5; AlphaScreen His-ARNT PAS-B/GST-TACC3 binding, luminescence; TACC3 fragment carries E629A point mutation; 0.66% of 390,000 active; inhibition, % at 9.99 µM;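 active = mean inhibition of replicates at least 50% and at least half of replicates each reaching 50%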
rRNA inh HTS: inhibits bacterial ribosomal RNA function over humanized ribosomes | E. coli WT GFP vs humanized-ribosome RFP mutants, fluorescence, 24 h; stronger effect = lower value; DMSO median 0, no signal -100 | GFP signal change (wild-type ribosome), % (concentration not given with the values) | 1.6% of 350,000 active | AID 720706;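 active = significant combined selectivity score with lowered wild-type GFP, culture density cut under 30%, mutant RFP and density less affected; inactive = any of these conditions unmet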
ERAP1 HTS inh: blocks human ERAP1 aminopeptidase activity | inhibition, % at 10.7 µM | 0.15% of 340,000 active | Q9NZ08 | recombinant ERAP1, Leu-AMC fluorescence, 60 min | AID 652197;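 active = mean replicate inhibition of at least 30%, or all replicates individually reaching that 30% level; inactive = mean below 30% and not every replicate reaching it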
Target sequence (Q9NZ08 whole entry, looked up): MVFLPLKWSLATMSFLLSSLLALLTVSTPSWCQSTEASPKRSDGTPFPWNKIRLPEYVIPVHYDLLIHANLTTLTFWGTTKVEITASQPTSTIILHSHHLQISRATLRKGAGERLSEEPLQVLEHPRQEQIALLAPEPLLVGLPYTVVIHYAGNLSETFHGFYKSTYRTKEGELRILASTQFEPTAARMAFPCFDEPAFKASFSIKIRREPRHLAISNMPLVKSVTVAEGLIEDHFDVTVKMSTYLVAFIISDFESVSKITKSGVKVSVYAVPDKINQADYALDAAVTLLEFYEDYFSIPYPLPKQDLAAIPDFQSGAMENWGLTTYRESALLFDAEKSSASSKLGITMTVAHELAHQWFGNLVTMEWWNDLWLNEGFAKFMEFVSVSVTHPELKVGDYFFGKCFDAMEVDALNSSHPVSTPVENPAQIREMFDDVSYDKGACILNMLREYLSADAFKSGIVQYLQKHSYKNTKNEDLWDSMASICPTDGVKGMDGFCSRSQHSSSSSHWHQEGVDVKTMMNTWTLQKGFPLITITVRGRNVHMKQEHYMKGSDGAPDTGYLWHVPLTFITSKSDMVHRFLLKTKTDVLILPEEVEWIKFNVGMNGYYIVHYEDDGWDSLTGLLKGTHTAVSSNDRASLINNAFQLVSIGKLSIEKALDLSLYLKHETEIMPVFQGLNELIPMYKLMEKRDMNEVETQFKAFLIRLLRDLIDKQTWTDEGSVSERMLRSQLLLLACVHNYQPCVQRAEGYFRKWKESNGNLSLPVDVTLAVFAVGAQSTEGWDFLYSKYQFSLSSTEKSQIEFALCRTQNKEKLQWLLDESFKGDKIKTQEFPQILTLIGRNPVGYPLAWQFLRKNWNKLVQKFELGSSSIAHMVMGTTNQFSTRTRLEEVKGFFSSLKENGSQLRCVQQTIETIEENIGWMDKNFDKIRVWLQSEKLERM
ARNT Alpha ctr: counter-screen for ARNT/TACC3 inhibitors: AlphaScreen artifacts | shares compounds with ARNT TACC3 PPI | His-ARNT PASB-GST AlphaScreen artifact counter-screen, luminescence | AC50, µM (top dose mostly 68 µM) | 50% of 1,200 active | AID 651705;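 active = every separate test run was called active for a drop in luminescence, with AC50 within twice the top valid dose, actives reach about 71 µM in these data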
Hits are given with their value; 0 = inactive; - = not tested or not shown; + = active, no number. Hits are enriched below; roughly 2.1% of the tested compounds scored in any of these assays.

SMILES | PvdQ inh | CFTR F508del cor | ARNT TACC3 PPI | rRNA inh HTS | ERAP1 HTS inh | ARNT Alpha ctr
Cn1cnnc1SCC(=O)NC1CCCCC1 | 0 | 0 | 0 | 0 | 0 | -
O=C(NCCC1=CCCCC1)c1ccc([N+](=O)[O-])cc1 | 0 | - | 0 | - | - | -
O=C(Nc1nnc(-c2ccc(F)cc2)o1)c1ccco1 | 0 | 0 | 42 | 0 | 0 | 0
COc1ccc(NC(=O)c2cccc(N3C(=O)NC4CC3(C)Oc3ccccc34)c2)cc1 (stereo not given) | 0 | - | 0 | - | - | -
O=C(N[C@@H]1CC[C@H](CCn2cc(-c3ccccn3)nn2)O[C@H]1CO)c1ccccc1 | - | 0 | 76.1 | 0 | 0 | 60.1µM
COc1ccc(NS(=O)(=O)c2cc(OC)ccc2OC)cc1 | 0 | 0 | 0 | 0 | - | -
c1ccc(-c2ccc(CNc3nc(-c4ccccn4)nnc3-c3ccccc3)cc2)cc1 | - | - | - | - | - | 3.35µM
FC(F)(F)c1cccc(NC(=S)NC2CCCC2)c1 | 0 | - | 0 | - | - | -
CSc1ccccc1NC(=O)CN(C)C(=O)COc1cccc2cccnc12 | 0 | 0 | 66.7 | - | 0 | 68.7µM
O=C(NCC1CCCO1)c1onc(CSc2ccc(F)cc2)c1C(=O)O (stereo not given) | 0 | 0 | 23.6 | 0 | 0 | 0
C[C@@H]1CN([C@@H](C)CO)C(=O)c2cccc(NC(=O)c3cnccn3)c2O[C@H]1CN(C)C(=O)Nc1cccc2ccccc12 | - | 0 | 0 | 0 | 0 | -
O=[N+]([O-])c1ccc(Cc2ccc([N+](=O)[O-])cc2)cc1 | 0 | - | 0 | 0 | 0 | -
O=[N+]([O-])c1ccccc1/C=N/n1c(-c2ccccc2)n[nH]c1=S | 0 | 0 | 0 | 0 | 0 | -
CCC(=O)Nc1ccc2c(c1)OC[C@H](C)N(C(=O)C1CCC1)C[C@@H](C)[C@@H](OC)CN(C)C2=O | - | 0 | 0 | 0 | 0 | -
COc1ccc(Nc2nc(C)nc3c2oc2ccccc23)c(OC)c1 | 0 | 0 | 0 | 0 | 0 | -
C/C=C/c1ccc([C@H]2[C@@H](CO)N(Cc3ccccn3)[C@@H]2CNC(=O)CC)cc1 | - | 0 | 0 | 0 | 0 | -
CN(C)C(=O)c1cccc(-c2ccc3c(c2)[C@@H]2[C@@H](CCN2C(=O)c2cccnc2)[C@@H](CO)N3)c1 | - | 0 | 64.8 | 0 | - | 0
c1ccc(-c2nnc(-c3ccccn3)nc2NCc2ccccn2)cc1 | - | - | - | - | - | 0.7µM
O=[N+]([O-])c1cc(Cl)cc(/C=N\Nc2ccccn2)c1O | 0 | - | 56.0 | - | - | 25.4µM
c1ccc(-c2nnc(-c3ccccn3)nc2NCCc2ccccn2)cc1 | - | - | - | - | - | 1.8µM
c1ccc(-c2ccc(SCc3cccnc3)nn2)nc1 | 0 | 0 | 57.6 | 0 | 0 | 14µM
O=C(N[C@@H]1CC[C@@H](CCn2cc(-c3ccccn3)nn2)O[C@@H]1CO)c1cccnc1 | - | 0 | 80.8 | 0 | 0 | 44.1µM
COc1ccc([C@H]2CC(=O)C[C@@H](CCn3cc(-c4ccncc4)nn3)O2)cc1 | - | 0 | - | 0 | - | -
Oc1cc(Nc2ccncc2)cc2cccnc12 | 0 | 0 | 73.0 | 0 | 0 | 7.88µM
O=C(c1ccco1)[C@@H]1[C@@H]2C(=O)N(c3ccccc3)C(=O)[C@@H]2C2c3ccccc3C=CN21 (stereo not given in full) | 0 | - | 40.9 | - | - | 0
C/C=C/c1ccc([C@H]2[C@@H](CO)N(Cc3ccccn3)[C@@H]2CNC(C)=O)cc1 | - | 0 | 30.1 | 0 | 0 | 0
CCNC(=O)Nc1ccc2c(c1)C(=O)N(C)[C@@H]1CC[C@@H](CC(=O)NCC3CCCCC3)O[C@H]1CO2 | - | 0 | 0 | 0 | 0 | -
Cc1[nH]n(-c2ccccc2)c(=O)c1C(c1ccc(C(=O)O)cc1)c1c(C)[nH]n(-c2ccccc2)c1=O | 0 | 0 | 18.1 | -18.8 | 0 | 0
Cc1cc(C)n2nc(-c3cccc(Br)c3)cc2n1 | 0 | 0 | 51.3 | 0 | 0 | 0
Cc1ccc(-c2nc(C)sc2CC(=O)NCc2ccco2)cc1 | 0 | - | + | - | - | 0
